Screening results: PubChem, National Center for Advancing Translational Sciences (NCATS)
PLK1 PBD block = inhibitors of human PLK1 polo-box domain binding. P53350. Plk1 PBD binding of FITC phosphopeptide, fluorescence polarization. Potency, µM, for inactives: max response, negative = inhibition, actives largely listed as inhibitors. hit rate 2.8% among 360,000. AID 720504; note: potency is the fitted concentration of half-maximal effect; series mostly up to about 57 µM; nearly all actives have a fitted effect of over 65% in size
USP2a inh = USP2a (human) protease inhibition | O75604 | USP2 core, Ub-CHOP2 coupled fluorogenic reporter, 485/531 | Potency, µM (titrated, usually from 38.3 µM), for inactives: top-dose activity change, negative = inhibition, most hits filed as inhibitors | hit rate 0.01% among 330,000 | AID 463254;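 note: potency is the fitted concentration of half-maximal effect; plate controls were DMSO wells for no effect and full inhibition by NEM control for full effect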
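USP2 core (10nM final) preincubated 30min RT with compound in 20mM Tris-HCl pH 8.0, 2mM CaCl2, 2mM beta-mercaptoethanol, 0.05% CHAPS; 25nM Ub-CHOP2 plus 25nM reporter substrate added, fluorescence (Ex485/Em531) read after 60min.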
PI5P4Ka inh = inhibitors of human PI5P4K alpha | P48426 | PI5P4Kalpha enzyme, ADP-Glo luminescence, 60 min; stronger effect = lower value | max response, % | hit rate 1.2% among 330,000 | AID 652105; active = max response of -50% or lower; inconclusive = between -30% and -50%; inactive = -30% or higher; note: value at the top dose of about 77 µM
Target sequence (P48426 whole entry, looked up): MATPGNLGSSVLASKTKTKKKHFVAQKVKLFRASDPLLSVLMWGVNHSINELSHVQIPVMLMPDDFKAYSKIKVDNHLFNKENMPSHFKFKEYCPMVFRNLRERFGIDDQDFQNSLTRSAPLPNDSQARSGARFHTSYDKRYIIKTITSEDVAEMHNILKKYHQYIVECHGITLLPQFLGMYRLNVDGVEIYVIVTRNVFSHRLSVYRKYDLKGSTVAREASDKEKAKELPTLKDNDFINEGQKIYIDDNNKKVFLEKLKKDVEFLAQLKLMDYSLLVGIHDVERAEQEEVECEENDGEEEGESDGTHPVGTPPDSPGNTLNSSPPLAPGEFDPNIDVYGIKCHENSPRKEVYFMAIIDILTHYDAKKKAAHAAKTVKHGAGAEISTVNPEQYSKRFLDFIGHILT
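Human PI5P4Kalpha with substrate in 0.038 M HEPES pH 7.4, 0.28 mM EGTA, 0.1% CHAPS, 5% DMSO; reaction started with 5 microM ATP (final), 60 min at room temperature. ADP formed read by ADP-Glo luminescence.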
WRN helicase inh = blocks human WRN helicase; Q14191; WRN helicase unwinding, fluorescent forked duplex, kinetic; Potency, µM (titrated, usually from 114 µM), for the others: top-dose activity change, negative = inhibition, usual class: inhibitors; hit rate 0.46% among 360,000; note: potency is the fitted concentration of half-maximal effect; nearly all actives have a fitted effect of over 55% in size
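Enzyme (20 nM final) and test compound sit together 15 min at room temperature before substrate addition. Substrate is a single-forked duplex oligonucleotide (100 nM) labelled with fluorophore and quencher, with 2 mM ATP; helicase unwinding raises red fluorescence, read kinetically.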
USP1 inh = USP1/UAF1 (human) deubiquitinase inhibition; recombinant USP1/UAF1, Ub-Rhodamine cleavage fluorescence; AID 743255; hit rate 0.23% among 390,000; O94782; Potency, µM (series often up to 57.1 µM), inactives show at the highest dose activity change, negative = inhibition, usual class: inhibitors; note: potency is the fitted concentration of half-maximal effect; nearly all actives have a fitted effect of over 60% in size
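Step one: compound is pinned into 1nM USP1/UAF1 in HEPES pH 7.8 buffer with TCEP. Step two: 15 min room-temperature incubation. Step three: Ub-Rho (150nM final) starts cleavage, tracked by fluorescence over six one-minute reads.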
Numbers without * were called inactive; ? = inconclusive; / = no result given; ! = not active in a repeat; [ ] = remark or other dose. This is a sample that favours compounds with a hit; in the whole collection about 3.3% have one here. Unless noted, calls come from the whole dose curve; as a rule, active = well fitted curve in the direction sought with a large enough effect; inconclusive = small, poorly fitted or top-dose-only effect, or another doubt; inactive = no such curve, though single readings can be large; an effect the other way counts as inactive or inconclusive. Unless noted, % is set by controls: 0 for no effect and ±100 for the full control effect.

SMILES	PLK1 PBD block	USP2a inh	PI5P4Ka inh	WRN helicase inh	USP1 inh
COc1ccc(C)cc1NC(=O)COCc1cc(-c2ccc(F)cc2)on1	/	/	/	/	-15.9%
CCOC(=O)c1sc(N)c(C(=O)Nc2ccccc2)c1C	9.47µM*	-0.1%	-18.5	4.4%	-17.4%
CC1(C)CC[C@]2(C(=O)O)CC[C@]3(C)C(=CC[C@@H]4[C@@]5(C)CC[C@H](O[C@@H]6O[C@H](C(=O)O)[C@@H](O)[C@H](O[C@@H]7OC[C@H](O)[C@H](O)[C@H]7O)[C@H]6O)C(C)(C)[C@@H]5CC[C@]43C)[C@@H]2C1	-23.8%	-0.5%	-65.5*	-5.6%[11.6 µM]	-30.2%
Cc1ccc(-n2sc3cc(F)ccc3c2=O)c(C)c1	2.99µM*	/	-87.2*	-7.0%	?
CCCCc1nn2c(=O)cc(COC(=O)c3cccs3)nc2s1	/	/	/	/	-19.4%
COc1ccc(-n2c(=O)c3sc4ccccc4c3n(CC(=O)Nc3ccccc3F)c2=O)cc1	/	/	/	/	-10.9%
S=C(NCCc1ccccc1)NN=C1CCCCCC1	26.7µM*	1.6%	-0.2	1.9%	-19.5%
Cc1nonc1C(=O)N/N=C/c1cc2c(cc1Br)OCO2	-18.3%	8.8%	-3.6	-1.8%	4.3%
C=CCn1c(SCC(=O)Nc2nnc(C)s2)nnc1-c1cccnc1	21.2µM*	4.6%	-6.5	0.0%	-4.5%
CCC(C)Sc1nc2c(c(=O)[nH]c(=O)n2C)n1CCc1ccccc1 (stereo not given)	-0.7%	2.1%	-0.4	-13.1%	-14.3%
Cc1cccc(-c2nnn3c2nc(NCc2ccccc2)c2ccccc23)c1	/	/	/	/	-29.0%
O=C(N/N=C/c1ccc(N2CCOCC2)cc1)c1ccncc1	-4.7%	4.2%	2.9	-0.7%	-13.7%
Cc1ccc2oc(-c3cc(NC(=O)c4ccc5c(c4)OCCO5)cc(C)c3O)nc2c1	/	/	/	/	-19.9%
COc1ccc(C)cc1-n1c(SCC(=O)Nc2cccc(C(=O)O)c2)nc2ccccc2c1=O	1.5%	0.3%	-80.7*	-11.5%	-4.8%
COC(=O)CCC(=O)Nc1cc(S(=O)(=O)Nc2ccc(Cl)cc2)ccc1N1CCOCC1	15µM*	2.4%	-0.9	-28.8%	-8.8%
COC(=O)c1ccc(CSCc2ccc(C(=O)OC)o2)o1	-28.8%	1.1%	11.4	-8.9%	?
CCCN1CCN(CCCNC(=O)Cn2nc(C)n3c(cc4cc(F)ccc43)c2=O)CC1	29.9µM*	0.1%	1.7	1.5%	-17.2%
CC(=O)c1ccc(OCc2c(-c3ccccc3)nnn2CC(=O)NS(=O)(=O)c2ccc(C)cc2)cc1	-1.8%	/	-5.7	6.0%	/
COc1ccccc1C(NC(C)=O)c1cc(Cl)c2cccnc2c1O (stereo not given)	-1.4%	3.3%	4.2	1.7%	-27.6%
CCC(c1nc2ccccc2[nH]1)n1c(=O)c(-c2ccco2)nc2ccccc21 (stereo not given)	-23.5%	/	?	-0.1%	/
O=C1CCNc2cc3ccccc3cc21	21.2µM*	-18.5%	?	?	-13.3%
Cc1ccc(-c2nnc(SCC(=O)Nc3cccnc3Cl)n2N)cc1	-1.8%	3.6%	0.4	15.1%	-19.0%
O=c1c(O)c(-c2ccccc2)oc2cc(O)cc(O)c12	-1.9%	1.1%	?	4.6%	-28.6%
Cc1ccc(N2NC(=O)/C(=C\c3cc4c(cc3[N+](=O)[O-])OCO4)C2=O)cc1C	9.47µM*	5.9%	-57.3*	?	-26.4%
CCCCCCCCC(=O)N1C(C)CCC1C (stereo not given)	-0.3%	/	-1.8	0.1%	-10.5%
SMILES	PLK1 PBD block	USP2a inh	PI5P4Ka inh	WRN helicase inh	USP1 inh
O=C(Nc1ccc(Cl)c(Cl)c1)Nc1cc(S(=O)(=O)N2CCOCC2)ccc1N1CCCC1	16.8µM*	-10.7%	-13.0	-4.9%	2.5%
O=c1c2[nH]c3ccccc3c2nc2n1CCS2	-3.5%	-9.7%	-7.1	-9.4%	-10.9%
Cc1ccc(-c2c(C)n3c4c(=O)n(C)c(=O)n(C)c4nc3n2CCCO)cc1	/	/	/	/	-23.1%
COC(=O)c1c(-c2ccc(Cl)cc2)noc1N1CCN(c2cccc(C)c2C)CC1	/	/	/	/	-3.2%
COc1ccc(N2CCN(C(=S)NCCc3ccccc3)CC2)cc1	26.7µM*	/	-13.9	3.0%	-5.8%
COc1ccc(C2CC(=O)N3CN(Cc4ccco4)CSC3=C2C#N)cc1 (stereo not given)	26.7µM*	-2.2%	/	-31.3%	-24.4%
c1ccc(OCc2nnc3n2N=C(c2ccccc2)CS3)cc1	7.52µM*	-5.1%	-23.2	6.1%	?
O=C(NC1CCCCCC1)C(=S)NCc1ccccc1	21.2µM*	-6.9%	-6.5	-9.6%	-17.0%
O=S1(=O)N=C(Oc2cccc3ccccc23)c2ccccc21	-17.2%	3.6%	-0.5	12.1%	-6.7%
Cc1ccc(OCC(=O)Nc2nnc(S(=O)(=O)N3c4ccccc4CC3C)s2)cc1 (stereo not given)	/	/	/	/	-17.7%
Cc1ccc(NC(=O)CCc2nc3sc4c(c3c(=O)[nH]2)CCCC4)c(Br)c1	-12.0%	-0.4%	-65.8*	?	-16.9%
CCOC(=O)c1c(NC(=O)C2C3C=CC(C3)C2C(=O)O)sc2c1CCC(CC)C2 (stereo not given)	26.7µM*	-10.3%	-23.1	-11.4%	-1.2%
CC1=NN(c2cccc(F)c2)C(=O)/C1=C/c1ccc(N(C)C)cc1	-0.6%	0.1%	-0.8	-3.7%	5.1%
O=C(c1ccc(Cl)c(S(=O)(=O)N2CCCC2)c1)N1CCN(c2ccccc2)CC1	13.4µM*	0.2%	-14.2	-24.7%	-12.3%
O=C(O)c1cc(O)ccc1N=Nc1ccccc1	-1.0%	3.2%	-8.0	5.9%	-22.7%
Cc1cccc(NC(=O)c2sc3nc(-c4cc5ccc(O)cc5oc4=O)[nH]c(=O)c3c2C)c1	/	/	/	/	307.8%
Cc1cccc(C2NC(=O)c3c(sc(C)c3C)N2)c1O (stereo not given)	-20.6%	3.9%	/	-4.4%	-7.1%
CC(=O)c1ccc(NC(=O)c2cc(=O)[nH]c3ccccc23)cc1	-12.9%	1.0%	-15.4	1.5%	-13.1%
Cc1ccc(S(=O)(=O)N(CC(=O)N/N=C/c2ccccc2C(=O)O)c2cc(Cl)cc(Cl)c2)cc1	42.3µM*	1.5%	2.7	-10.5%	-18.7%
COc1cccc(CNC(=O)CCn2c(=O)c3cccn3c3ccc(F)cc32)c1OC	/	/	/	/	12.4%
COc1ccc(CNCc2c(C(=O)O)c(C)n(Cc3ccccc3C)c2C)c(OC)c1	/	/	/	/	-12.1%
CCOc1ccc2nc3c(cc2c1)CN(CCCO)C(=NCCOC)S3	10.6µM*	-2.2%	-16.1	-14.2%	-14.5%
COc1cc(CN(CC2CCCO2)C(=O)c2ccc(F)cc2)cc(OC)c1OC (stereo not given)	/	/	/	/	2.1%
Cc1sc2c(c1C)C(=O)NC(c1ccccc1F)N2 (stereo not given)	2.12µM*	1.9%	?	-28.1%	-20.8%
O=Cc1coc2ccc3ccccc3c2c1=O	-28.2%	-1.8%	-86.5*	?	?
N[C@@H](Cc1cc(I)c(Oc2ccc(O)c(I)c2)c(I)c1)C(=O)O	-15.4%	?	-82.5*!	?	?
CC(/C=C1\SC(=S)N(NS(=O)(=O)c2ccccc2)C1=O)=C\c1ccccc1	0.0%	0.0%	?	-1.1%[11.6 µM]	?
CN(CC(=O)Nc1ccc(Cl)cc1)Cc1cc(=O)n2ccsc2n1	29.9µM*	5.4%	-1.7	-7.8%	-1.1%
COc1ccc(-c2nc3ccccc3s2)cc1O	23.8µM*	2.8%	-22.0	-12.2%	-15.5%
Cc1cccc(N2CCN(C(=S)c3ccc4c(c3)OCO4)CC2)c1	10.6µM*	/	-6.1	-10.3%	-5.5%
